# FEN1 inhibitor: qHTS Assay for the Inhibitors of Human Flap endonuclease 1 (FEN1); 0.35% of 390,000 active; AID 588795, 2011; Potency, µM (highest dose often 114 µM), for the others: at the top dose activity change, negative = inhibition, actives largely listed as inhibitors; Recombinant FEN1 flap cleavage, fluorescence, 15 min; P39748; note: % is set by controls: 0 for no effect and ±100 for the full control effect; nearly all actives have a fitted effect of over 65% in size
#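 Concentration–response screening of FEN1 (10 nM): 15 min compound preincubation at room temperature, reaction started with 50 nM substrate and read at 0 and 15 min. Corrected, normalized data were fitted by a four-parameter Hill equation.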
# POLB inh: qHTS Assay for Inhibitors of DNA Polymerase Beta. Potency, µM (doses to about 114 µM), inactives show at the top dose activity change, negative = inhibition, usual class: inhibitors. 1.3% of 340,000 active. Pol beta primer extension/strand displacement, fluorescence kinetic. P06746; note: % is set by controls: 0 for no effect and ±100 for the full control effect
#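 Human Pol beta at 10 nM; strand-displacement substrate 50 nM final. Compound exposure 15 min at room temperature before start, reaction 10 min at room temperature.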
# WRN inhibitor: qHTS for Inhibitors of WRN Helicase; Bifunctional 3'-5' exonuclease/ATP-dependent helicase WRN (Homo sapiens), Q14191; WRN helicase unwinding, fluorescent forked duplex, kinetic; Potency, µM (doses to about 114 µM), inactives show at the highest dose activity change, negative = inhibition, actives largely listed as inhibitors; 0.46% of 360,000 active; AID 651768, 2012; note: % is set by controls: 0 for no effect and ±100 for the full control effect; nearly all actives have a fitted effect of over 55% in size
#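 Enzyme (20 nM final) and test compound sit together 15 min at room temperature before substrate addition. Substrate is a single-forked duplex oligonucleotide (100 nM) labelled with fluorophore and quencher, with 2 mM ATP; helicase unwinding raises red fluorescence, read kinetically.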
# Pol eta inh-1: qHTS for Inhibitors of Polymerase Eta; recombinant Pol eta, fluorescent DNA replication assay; Potency, µM (doses to about 114 µM), without a hit: at the highest dose activity change, negative = inhibition, hits mostly inhibitors; 1.2% of 390,000 active; AID 588591, 2011; note: % is set by controls: 0 for no effect and ±100 for the full control effect
# Target sequence (Q9Y253 whole entry, looked up): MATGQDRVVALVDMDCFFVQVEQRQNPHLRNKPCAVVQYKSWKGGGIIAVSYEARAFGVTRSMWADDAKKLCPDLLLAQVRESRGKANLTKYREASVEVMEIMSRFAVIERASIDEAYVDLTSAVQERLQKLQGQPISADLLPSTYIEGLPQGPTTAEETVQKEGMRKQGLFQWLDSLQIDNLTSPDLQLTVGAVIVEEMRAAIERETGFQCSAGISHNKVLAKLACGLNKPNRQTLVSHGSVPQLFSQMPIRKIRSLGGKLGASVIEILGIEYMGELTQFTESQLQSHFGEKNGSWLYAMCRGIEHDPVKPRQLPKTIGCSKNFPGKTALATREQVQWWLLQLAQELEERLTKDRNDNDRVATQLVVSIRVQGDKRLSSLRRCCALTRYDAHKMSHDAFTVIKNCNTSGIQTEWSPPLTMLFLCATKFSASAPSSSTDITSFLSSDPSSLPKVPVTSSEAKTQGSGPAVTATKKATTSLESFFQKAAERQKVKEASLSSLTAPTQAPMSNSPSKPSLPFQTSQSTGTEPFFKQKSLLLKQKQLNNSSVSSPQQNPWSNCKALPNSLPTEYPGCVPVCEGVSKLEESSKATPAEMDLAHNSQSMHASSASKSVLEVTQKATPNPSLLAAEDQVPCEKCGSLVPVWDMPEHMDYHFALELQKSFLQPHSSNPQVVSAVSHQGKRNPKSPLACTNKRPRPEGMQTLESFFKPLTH
#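 Fluorescent replication assay: 50 nM final substrate added after a 15 min room-temperature compound preincubation with 10 nM enzyme. Signal taken at 0 min and again at 10 min.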
# Pol kappa inh-1: qHTS for Inhibitors of Polymerase Kappa; purified Pol kappa, fluorescent DNA synthesis assay, 10 min; Potency, µM (series often up to 107 µM), for inactives: at the top dose activity, negative = inhibition, hits mostly inhibitors; 0.53% of 400,000 active; AID 588579, 2011; DNA polymerase kappa (Homo sapiens), Q9UBT6; note: % is set by controls: 0 for no effect and ±100 for the full control effect
#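 Kinetic fluorescence screen: compound preincubated 15 min RT with 10 nM enzyme; 50 nM substrate (final) initiates; reads at 0/10 min.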
# POLI inh: qHTS for Inhibitors of Polymerase Iota; 1% of 390,000 active; Pol iota fluorescent replication assay, 10 min; Potency, µM (titrated, usually from 115 µM), inactives show top-dose activity, negative = inhibition, actives largely listed as inhibitors; DNA polymerase iota (Homo sapiens), Q9UNA4; AID 588590, 2011
#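 Pol iota at 10 nM preincubated 15 min with compounds at room temperature; reaction started with fluorescent substrate, 50 nM final. Fluorescence read kinetically at 0 and 10 min; buffer-only wells as negative control.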
# Pol kappa inh-2: qHTS for Inhibitors of Polymerase Kappa: Confirmatory Assay for Cherry-picked Compounds. shares compounds with Pol eta inh-1. purified Pol-kappa, fluorescent strand-displacement substrate. Potency, µM, most hits filed as inhibitors. 76% of 920 active. AID 720501, 2013
# Pol eta inh-2: qHTS for Inhibitors of Polymerase Eta: Confirmatory Assay for Cherry-picked Compounds; shares compounds with Pol eta inh-1; Pol eta primer extension, TAMRA/BHQ fluorescence, 10 min; Potency, µM, actives largely listed as inhibitors; AID 720502, 2013; 64% of 2,600 active
# * = called active by the depositor; ? = inconclusive; / = no result given; ! = a repeat was not active; [ ] = another dose, or the depositor's remark. An excerpt weighted towards active compounds, which were near 2.4% of everything screened. Calls come from the whole dose curve; as a rule, active = well fitted curve in the direction sought with a large enough effect; inconclusive = small, poorly fitted or top-dose-only effect, or another doubt; inactive = no such curve, though single readings can be large; an effect the other way counts as inactive or inconclusive. Potency is the fitted concentration of half-maximal effect.
SMILES,FEN1 inhibitor,POLB inh,WRN inhibitor,Pol eta inh-1,Pol kappa inh-1,POLI inh,Pol eta inh-2,others
COc1cccc(/C=N/N2C(=O)CSC2=S)c1O,-25.0%,?,?,-9.1%,?,?,?,
OC[C@@H]1O[C@H](O)[C@H](O)[C@@H](O)[C@@H]1O,/,/,/,/,-3.0%[60.1 µM],/,/,
CN(C)CCCN(C(=O)c1cc2cc([N+](=O)[O-])ccc2s1)c1nc2cc3c(cc2s1)OCCO3,?,/,?,?,?,-10.1%,/,Pol kappa inh-2=59.7*
CC[C@H](C)[C@H](NC(=O)CNC(=O)[C@H](CCCNC(=N)N)NC(=O)CNC(=O)[C@@H](NC(=O)[C@H](Cc1ccc(O)cc1)NC(=O)[C@H](Cc1c[nH]c2ccccc12)NC(=O)[C@H](C)NC(=O)[C@@H]1CCCN1C(=O)[C@H](CC(N)=O)NC(=O)[C@@H](NC(=O)[C@H](CC(=O)O)NC(=O)[C@@H]1CCCN1C(=O)[C@@H](N)[C@@H](C)O)[C@@H](C)CC)[C@@H](C)O)C(=O)N[C@@H](CCCNC(=N)N)C(=O)N1CCC[C@H]1C(=O)N[C@H](C(=O)NCC(=O)N[C@@H](CCCNC(=N)N)C(=O)N[C@@H](Cc1ccccc1)C(N)=O)C(C)C,/,/,/,/,-4.2%[12 µM],/,/,
CCOCCCNC(=O)c1c[nH]c2ccc(S(=O)(=O)Nc3cccc(Cl)c3C)cc2c1=O,-16.0%,28.2µM*,/,31.6µM*,?,?,84.9*,Pol kappa inh-2=21.2*
C[C@]12C[C@H](O)C3[C@@H](CCC4=CC(=O)CC[C@@]43C)[C@@H]1CC[C@@H]2C(=O)CO (stereo partly specified),/,11.5%[57.1 µM],/,-4.1%[57.1 µM],/,5.4%[58.9 µM],/,
O=C1CCCC2=C1C(c1cccs1)Nc1ccc3ncccc3c12 (stereo unspecified),1.6%,?,-1.9%,-9.4%,-4.0%,38.8%,/,
N#Cc1c(-c2ccccc2)nc(SCC(=O)NC2CCCCC2)[nH]c1=O,-13.7%,38.0%,3.9%,9.1%,1.2%,-15.0%,/,
COCCn1c(=O)c(-c2cn(C)c3ccccc23)nc2cnc(Oc3cccc(Cl)c3)nc21,/,/,/,/,-8.2%[60.1 µM],/,/,
CC(/C=C/c1ccco1)=N/NC(=O)c1ccc(C)nc1,-1.7%,-17.4%,-11.2%,-1.7%,-0.9%,?,/,
CCOCCCN(Cc1ccco1)S(=O)(=O)c1cc2c(cc1Cl)NC(=O)CO2,-18.7%,?,/,79.4µM*,0.8%[60.1 µM],?,?,Pol kappa inh-2=?
CC1=C(C)C(=O)C(N2CCOCC2)=CC1=O,0.2%,81.1%,-0.3%,3.3%,-19.6%,8.0%,/,
CC(C)c1ccc(NC(=O)CSc2nnc(-c3ccccc3)n2C)cc1,14.2%,/,/,/,1.4%,-7.4%,/,
O=C1CSC(=S)N1N=Cc1ccc(Cl)s1,-23.0%,/,20µM*,?,?,14.1µM*,53.6*,Pol kappa inh-2=16.8*
O=C(Nc1ccccc1F)c1cnn2c1NC(=C1CC1)C=C2C(F)F,-12.2%,/,/,/,-83.4%,?,/,
CCOc1ccccc1NC(=O)c1nc(SCc2ccccc2F)ncc1Cl,-5.7%,/,/,/,9.6%,7.0%,/,
NS(=O)(=O)c1ccc(NC(=S)NC(=O)/C=C/c2ccco2)cc1,-2.0%,?,-13.0%[11.6 µM],31.6µM*,?,?,?,Pol kappa inh-2=37.7*
COc1cc(N(C(C)=O)c2ccc(O)c(C(=O)O)c2)c2ncccc2c1,/,/,-6.7%[11.6 µM],50.1µM*,/,/,84.9*,
N#CC1=C(N)Oc2n[nH]c(-c3cccnc3)c2C1c1ccc([N+](=O)[O-])o1 (stereo unspecified),-20.6%,-2.1%,?,28.2µM*,?,?,67.5*,
Cc1cccc(NC(=S)NC(=O)/C=C/c2ccco2)c1,-24.6%,31.6µM*,?,50.1µM*,79.4µM*,20µM*,?,

# Assay outcomes deposited in PubChem by National Center for Advancing Translational Sciences (NCATS).
